PMP22 txn – modulates PMP22 transcription in S16 Schwann cells; S16 Pmp22-F2sN Schwann cells, FLuc/NLuc coincidence luminescence, 24 h; Potency, µM (titrated, usually from 57.5 µM), without a hit: at the top dose activity change, negative = inhibition, actives largely listed as inhibitors; hit rate 2% among 43,000; active = clear falling dose curves in both reporters; inconclusive = both reporters move, but less clearly or upward; inactive = either reporter flat; the % is the NLuc reporter signal
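S16(c9) Schwann cells with FLuc/NLuc coincidence reporter in the Pmp22 3' UTR; compounds pin-transferred, 24 h at 37C. Dual-luciferase read: FLuc first, then NLuc after Stop&Glo, each 10 min at room temperature.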
p53null 32C tox – p53 null cell cytotoxicity, permissive temperature. H1299-neo p53 null cells, ATP luminescence, 24 h, 32C. Potency, µM (highest dose often 46.1 µM), for the others: top-dose activity change, negative = cytotoxicity, most hits filed as cytotoxic. hit rate 0.62% among 55,000;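 note: 0% = DMSO only and -100% = full killing by 100 µM tamoxifen; nearly all actives have a fitted effect of over 55% in size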
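AC50 values derive from Hill modelling of qHTS concentration-response data (up to 46 uM) in H1299-neo cells. Cells were treated 24 h at 32C following overnight attachment at 37C; viability was read as cellular ATP.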
S16 F2sN tox – toxic to S16 Pmp22-F2sN Schwann cells. S16 Pmp22-F2sN Schwann cells (luciferase reporters placed in the Pmp22 gene) viability, CellTiter-Glo, 24 h. Potency, µM (titrated, usually from 57.5 µM), for the others: top-dose activity change, negative = cytotoxicity, most hits filed as cytotoxic. hit rate 0.48% among 43,000; note: nearly all actives have a fitted effect of over 65% in size
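Seed 500-1,000 S16 Pmp22-F2sN cells per well in phenol-red-free DMEM with 10% heat-inactivated FBS; pin-add 23 nL compound; incubate 24 h at 37C; add CellTiter-Glo, wait 15 min protected from light; read luminescence.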
OvCa metastasis – ovarian cancer metastasis inhibition, 3D TME model; Potency, µM (series often up to 45.8 µM), inactives show top-dose activity change, negative = inhibition, hits mostly inhibitors; hit rate 0.1% among 46,000; SKOV3ip1-GFP adhesion/invasion on 3D omental model, fluorescence; AID 1963576;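 note: plate controls were DMSO wells for no effect and tomatine positive control wells for full effect; nearly all actives have a fitted effect of over 65% in size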
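A 3D layer of primary human omental fibroblasts, mesothelial cells, fibronectin and collagen I, grown 48 hr, received SKOV3ip1-GFP cells in serum-free medium plus compounds at 0.36-46 umol/L. After 2 hr RT and 16 hr 37 C, fixed adherent GFP cells were counted; normalized to DMSO and tomatine.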
pS6 MEF inh – inhibitors of mTORC1 signaling in Tsc2-/- p53-/- MEF cells; hit rate 0.78% among 44,000; Potency, µM (highest dose often 38.3 µM), for inactives: at the highest dose activity change, negative = inhibition, most hits filed as inhibitors; AID 493208; Tsc2-/- p53-/- MEF, phospho-rpS6 immunofluorescence/PI, 24 h;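 note: plate controls were DMSO for no effect and rapamycin for full effect; nearly all actives have a fitted effect of over 50% in size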
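Readout is phospho-S6 Alexa 488 signal normalized to PI per well, reported as % active cells with thresholds set from rapamycin (7.5 nM) and DMSO controls. Cells: Tsc2-/-, p53-/- MEFs, 24 hrs compound at 37 C; PI cell number serves as viability.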
p53null 39C kill – selectivity test: cytotoxicity in p53 null cells, nonpermissive temperature | H1299 p53-null (neo) cells, 39C, ATPlite viability, 24 h | Potency, µM (titrated, usually from 46.1 µM), for the others: at the highest dose activity, negative = cell killing, usual class: cytotoxic | hit rate 0.97% among 55,000 | AID 904;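 note: 0% = DMSO only and -100% = full killing by 100 µM tamoxifen; nearly all actives have a fitted effect of over 50% in size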
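ATP-luminescence viability readout (ATPlite, 20 min RT) after 24 hr compound treatment at 39C of H1299-neo or H1299-p53A138V cells; titration up to 46 uM; normalized to DMSO and 100 uM tamoxifen; Hill-fit AC50.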
Active calls of the source: *; i = inactive; ? = inconclusive; . = not tested or not shown. This is a sample that favours compounds with a hit; in the whole collection about 3.1% have one here. Unless noted, calls come from the whole dose curve; as a rule, active = well fitted curve in the direction sought with a large enough effect; inconclusive = small, poorly fitted or top-dose-only effect, or another doubt; inactive = no such curve, though single readings can be large; an effect the other way counts as inactive or inconclusive. Unless noted, % is set by controls: 0 for no effect and ±100 for the full control effect; potency is the fitted concentration of half-maximal effect.

SMILES	PMP22 txn	p53null 32C tox	S16 F2sN tox	OvCa metastasis	pS6 MEF inh	p53null 39C kill
Cc1ccc2[nH]c(=O)c3cc(C(=O)NCCCN4CCC(C)CC4)sc3c2c1	?	-7%	?	?	3.3µM*	?
CCOc1ccccc1NC(=O)CN1C(=O)C(=O)c2ccccc21	?	-2%	-30%	9%	2.6µM*	?
Oc1ccc(NCc2ccccc2OCc2ccccc2Cl)cc1	7µM*	4%	20µM*	-5%	-28%	-18%
Cc1ccc(NC(=O)c2cc3ccccn3n2)cc1F	.	13µM*	.	i	0%	?
COc1ccc(NC(=O)Cn2c(SCc3ccc(C)cc3)nc3cccnc32)cc1OC	?	3.5µM*	-18%	-4%	-20%	5µM*
O=S(=O)(Nc1cccc(-c2ccc(N3CCCCC3)nn2)c1)c1ccc(Cl)s1	.	16µM*	.	-5%	2%	10µM*
CC(=O)N1CCN(c2ccc(OCc3nn(C)c(C)c3-c3cccc4c(CCCOc5cccc6ccccc56)c(C(=O)O)n(Cc5cccnc5)c34)cc2)CC1	.	.	.	-19%	.	.
N#Cc1ccc(NS(=O)(=O)c2ccc(-c3cnc(C4CC4)o3)cc2)cc1	?	-8%	?	i	12%	-6%
COc1ccc(CNC(=O)c2nc(SCc3ccc(C)cc3)ncc2Cl)cc1	?	-10%	-2%	-16%	-2%	-16%
COc1ccc(-c2cc(=O)c3c(O)cc(O[C@@H]4O[C@H](CO[C@@H]5O[C@@H](C)[C@H](O)[C@@H](O)[C@@H]5O)[C@@H](O)[C@H](O)[C@@H]4O)cc3o2)cc1O	.	.	.	1%	.	.
COc1ccc2nc(-c3ccc(N)cc3)[nH]c2c1	.	13µM*	.	.	.	?
CC[C@@H]1C=C(C)C[C@H](C)C[C@H](OC)[C@H]2O[C@@](O)(C(=O)C(=O)N3CCCC[C@@H]3C(=O)O[C@H](C(C)=C[C@@H]3CC[C@H](Cl)[C@H](OC)C3)[C@H](C)[C@@H](O)CC1=O)[C@H](C)C[C@H]2OC	.	.	.	-3%	.	.
Cc1ccc(CSc2nc3ccc(NC(=O)COc4ccc(F)cc4)cc3s2)cc1	-8%	1%	7%	4%	-1%	-11%
CCCCOCc1cc(CN2CCN(c3cccc(Cl)c3)CC2)c(O)c2ncccc12	2.7µM*	7%	?	-23%	?	-7%
CC(C)(C)c1ccc(C(=O)Nc2onc3c2CCCC3)cc1	-25%	16µM*	?	-4%	1%	?
O=C(Cn1c(-c2cccs2)cc2ccccc21)NCCCN1CCN(c2ccccc2F)CC1	?	-2%	?	?	-4%	-5%
Cc1ccc2occ(CC(=O)Nc3ccc(Cl)c(C(F)(F)F)c3)c2c1	?	25%	?	-7%	12µM*	16µM*
Cc1ccnc(NS(=O)(=O)c2ccc(NC(=O)Nc3ccc(S(=O)(=O)Nc4nccc(C)n4)cc3)cc2)n1	.	.	.	9%	.	.
Cc1ccc(S(=O)(=O)Nc2cccc(-c3ccc(N4CCCCC4)nn3)c2)s1	-14%	13µM*	-17%	-1%	3%	13µM*
C[C@H](NC(=O)c1sccc1OCc1ccc(Cl)cc1)c1ccccc1	.	.	.	-6%	.	.
Cc1cc(C)c(NS(=O)(=O)c2ccc(-c3cnc(C4CC4)o3)cc2)c(C)c1	?	47%	0.79µM*	i	?	?
NC(=O)c1cnc(-c2ccc(C3(N)CCC3)cc2)c(-c2ccccc2)c1	.	.	.	1%	.	.
CCOc1ccc(C(=O)Nc2onc3c2CCCC3)cc1	?	6.3µM*	-2%	1%	2%	4µM*
CCOC(=O)c1cc2c(=O)n3ccccc3nc2n(Cc2ccco2)c1=NC(=O)c1ccc(C(C)(C)C)cc1	?	6%	-18%	i	16%	-19%
COc1ccc(CCNC(=O)c2ccc(Cn3c(=O)c4ccccc4n(Cc4cccc(F)c4)c3=O)cc2)cc1OC	?	6%	-8%	i	4%	?
SMILES	PMP22 txn	p53null 32C tox	S16 F2sN tox	OvCa metastasis	pS6 MEF inh	p53null 39C kill
Cc1ccc2occ(CC(=O)Nc3ccc(S(N)(=O)=O)cc3)c2c1	5%	-6%	4%	-7%	-14%	-8%
CCOc1ccc(Nc2nc(-c3cccc(Cl)c3)c3c(n2)-c2ccccc2OC3)cc1	-4%	?	1%	-10%	2.3µM*	?
Cc1c(O)cccc1C(=O)N[C@@H](CSc1ccccc1)[C@H](O)CN1C[C@H]2CCCC[C@@H]2C[C@@H]1C(=O)NC(C)(C)C	.	.	.	2%	.	.
COC(=O)c1ccc(NC(=O)CC2Nc3cc(C)c(C)cc3NC2=O)cc1 (centres undefined)	-16%	-7%	2%	4.5µM*	-8%	2%
CC[C@@H]([C@H](C)O)n1ncn(-c2ccc(N3CCN(c4ccc(OCC5CO[C@@](Cn6cncn6)(c6ccc(F)cc6F)C5)cc4)CC3)cc2)c1=O (some centres undefined)	.	.	.	4%	.	.
CCCCN(CC)CCNC(=O)c1cc2c(-c3ccc(Cl)cc3)nn(C)c2s1	?	?	?	?	?	16µM*
Cc1ccccc1OCc1ccc(-c2nc(C#N)c(NCCCN(C)C)o2)o1	?	9%	?	-1%	5.8µM*	-24%
O=C(Nc1cccc2c(=O)cc(-c3nn[nH]n3)oc12)c1ccc(OCCCCc2ccccc2)cc1	.	.	.	-12%	.	.
Cn1c(SCc2ccccc2F)nc2c([nH]c3ccccc32)c1=O	-3%	-1%	1%	1%	-8%	-10%
CCC(=O)Nc1nnc(SCc2cc(=O)c3cc(C)ccc3[nH]2)s1	?	-3%	-25%	-1%	8%	15%
CC1(C)CCC(c2ccc(Cl)cc2)=C(CN2CCN(c3ccc(C(=O)NS(=O)(=O)c4ccc(N[C@H](CCN5CCOCC5)CSc5ccccc5)c(S(=O)(=O)C(F)(F)F)c4)cc3)CC2)C1	.	.	.	-5%	.	.
Cc1ccc(C)c(NS(=O)(=O)c2cc3c4c(c2)C(C)C(=O)N4CCC3)c1 (centres undefined)	13%	-9%	-16%	i	0%	?
CC1(COc2ccc3c(c2)ncn3-c2ccc3cccc(N4CCC(N)CC4)c3n2)COC1	.	.	.	-4%	.	.
COCCCNC(=O)c1ccc(CSc2nc3cccnc3n2Cc2ccc(OC)cc2)cc1	?	4%	-4%	i	?	-25%
CC(C)OCc1cc(CN2CCN(c3cccc(C(F)(F)F)c3)CC2)c(O)c2ncccc12	6.5µM*	?	?	-5%	?	0.5µM*
